Growth data for 28 compounds are collected here from PubChem BioAssay (NCI).

Experiment in all cases: NCI-60 one-dose screen, 48 h (100 = growth as untreated, 0 = no growth, -100 = all killed)
Holding throughout (details): 10 µM unless noted

In assay [1] the test system is HCT-15 colon.
The subject of assay [2] is HT29 colon.
The test system of assay [3] is SNB-75 CNS.
In assay [4] the test system is SNB-19 CNS.
The test system of assay [5] is U251 CNS.
In assay [6] the test system is PC-3 prostate.
In assay [7] the test system is SK-MEL-5 melanoma.
Assay [8] concerns UACC-62 melanoma.
For assay [9], the system named is SK-MEL-28 melanoma.

Compounds without any hit were thinned out: in the full panel of roughly 83,000, 20% have a hit.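 The test compound was applied at a single concentration to cells in 96-well plates for 48 hours, and percent growth was recorded.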 Unmarked numbers belong to inactive results. Calls of active or inactive are those of the source. Rule for the calls: active = growth percent below 10; inactive = the rest.

Take `COc1ccc(NC(=O)c2ccc3c(c2)nc(-c2cc4ccccc4[nH]c2=O)n3-c2cc(C(C)(C)C)[nH]n2)cc1`: the growth in [1] is 95.5%; in assay [2], 106%; in [3], 76.2%; in [4] it was 75.4%; in assay [5], 85.6%; in assay [6], 79.1%. The growth in assay [7] was 84%; in [8] it was 85.6%; in assay [9] it was 93.2%.
As to `COc1ccc(C2CC(=O)c3c(nc4ccc(Cl)cc4c3N)C2)cc1` (configuration not stated), the growth in assay [1] is 92.5%; in assay [2] it was 101%; in assay [3] it was 95.7%; in assay [4], 103%; in assay [5], 106%; in assay [6], 101%. Also, the growth is 98.3% in assay [7], 99.5% in assay [8] and 98.4% in [9].
For the compound `Nc1c2c(nc3ccc(Cl)cc13)CC(c1ccc(O)cc1)CC2=O` (configuration not stated), the growth in [1] was 29.3%; in assay [2] it was 101%; in assay [3] it was 30.5%; in assay [4], 45.8%; in assay [5], 47.2%; in assay [6], 49.2%. Also, the results for the growth in [7], in [8] and in [9] were 23.6%, 32.8% and 57%, respectively.
For the compound `O=C(O)c1cccc2c1-c1ccc(Cl)cc1C2`, the growth was 102% in assay [1]; 109% in assay [2]; 88.2% in [3]; 105% in assay [4]; 108% in assay [5]; 108% in assay [6]. For the same compound, the figures for the growth in assay [7], in [8] and in assay [9] were 103%, 102% and 108%, respectively.
For the compound `COc1ccc2c(c1)c1nc3cc(C)c(C)cc3nc1n2CCN(C)C`, the growth was -80.3% (active) in assay [1]; -1.79% (active) in [2]; 22.2% in assay [3]; 13.6% in assay [4]; -85.8% (active) in assay [5]; -14.4% (active) in assay [6]. Also, the growth in [7] was 45.3%; in assay [8], 11%; in assay [9], 9.16% (active).
As for `Cn1cc(-c2nc(-c3c[nH]c4ncccc34)cs2)c2cc(Br)ccc21`, the growth in [1] was 64.2%; in assay [2], 70.5%; in [3], 80.5%; in assay [4], 108%; in assay [5], 72.9%; in [6], 76.7%. The growth in [7] was 91.8%; in assay [8], 80.5%; in [9], 102%.
As for `Cc1ccc(S(=O)(=O)Nc2ccc(-c3cc(-c4cccc(F)c4)c(C#N)c(N)n3)cc2)cc1`, the growth in [1] is -23.3% (active); in [2], -7.07% (active); in assay [3], -11.7% (active); in assay [4] it was 51.4%; in [5], 22.6%; in assay [6] it was 18.6%. Further, the growth in assay [7] was 28.4%; in assay [8], -6.88% (active); in [9] it was -33.3% (active).
Consider `O=C1/C(=C\c2ccc(Br)o2)SC(=S)N1CCc1ccc(O)cc1`, for which the growth in [1] was 72.1%; in assay [2], 114%; in assay [3], 65.6%; in assay [4], 88.1%; in [5], 96.5%; in [6], 77.2%. In addition, the growth in assay [7] was 99.2%; in assay [8], 64%; in assay [9], 55.3%.
Turning to `C[C@H]1[C@@H]2[C@H]3CC[C@@H]4[C@@]5(C)Cc6c([nH]c7ccccc67)C(C)(C)[C@@H]5CC[C@@]4(C)[C@]3(C)CC[C@]23CO[C@]1(C)[C@@H](C(=O)/C=C/c1ccccn1)C3`, the growth was 85.9% in [1]; 82.6% in assay [2]; 90.9% in assay [3]; 85.6% in assay [4]; 81.7% in assay [5]; 60.3% in assay [6]. In addition, the growth was 88.5% in assay [7], 79% in assay [8] and 97.4% in assay [9].
Consider `Cc1ccc(-c2nc([P+](c3ccccc3)(c3ccccc3)c3ccccc3)c(N3C[C@H]4C[C@H](C3)c3cccc(=O)n3C4)o2)cc1`, for which the growth is 86.8% in assay [1]; 92.3% in assay [2]; 74.6% in assay [3]; 64.1% in assay [4]; 58.8% in assay [5]; 82.7% in [6]. For the same compound, the values for the growth in assay [7], in assay [8] and in assay [9] were 68%, 54.5% and 62%, respectively.
For `CC(=O)OC[C@]12CC[C@@H](/C(C)=N/O)[C@@H]1[C@H]1CC[C@@H]3[C@@]4(C)CCCNC(C)(C)[C@@H]4CC[C@@]3(C)[C@]1(C)CC2`, the growth was 60.1% in assay [1]; 59.6% in assay [2]; 63.9% in [3]; 83.1% in assay [4]; 68.7% in assay [5]; 42.5% in assay [6]. Moreover, the growth was 51.3% in [7], 66.5% in [8] and 86% in [9].
For the compound `O=[N+]([O-])c1cc(S(=O)(=O)c2ccc(F)c([N+](=O)[O-])c2)ccc1F`, the growth is 36.5% in assay [1]; 97% in assay [2]; 97.2% in [3]; 106% in assay [4]; 62.8% in assay [5]; 107% in assay [6]. Moreover, the growth is 106% in [7], 105% in [8] and 110% in assay [9].
Regarding `COc1ccc(/C(=C\c2ccc3c(c2)OCO3)C(=O)Nc2nc3ccccc3s2)cc1OC`, the growth in assay [1] is 90.1%; in assay [2] it was 90.3%; in [3] it was 94.3%; in [4], 101%; in assay [5], 97.9%; in [6], 92.1%. Moreover, the figures for the growth in assay [7], in assay [8] and in [9] were 101%, 97.8% and 106%, respectively.
Take `Fc1cccc(-c2[nH]nc3nc(Nc4cccnc4)sc23)c1`: the growth in [1] is 37.1%; in assay [2], 14.5%; in assay [3], 47.5%; in assay [4], 40.2%; in assay [5], 38.6%; in [6], 33.1%. Further, the results for the growth in assay [7], in assay [8] and in assay [9] were 33%, 57.2% and 68.6%, respectively.
As to `COc1cc(-c2c(C#N)c(-c3cccs3)nc3c2c(-c2ccccc2)nn3-c2ccccc2)ccc1O`, the growth was 73.5% in assay [1]; 74.8% in assay [2]; 79.8% in assay [3]; 98.9% in assay [4]; 78.3% in [5]; 66% in assay [6]. The growth in assay [7] was 94.9%; in [8] it was 83.5%; in [9], 96.1%.
For `Cc1csc(-c2ccc3c(c2)COC3(CCCN(C)C)c2ccc(F)cc2)c1` (configuration not stated), the growth is 14.4% in assay [1]; -39.6% (active) in [2]; 32% in [3]; 74.8% in assay [4]; -45.1% (active) in [5]; 28% in assay [6]. In addition, the figures for the growth in assay [7], in assay [8] and in assay [9] were 73.6%, -73.6% (active) and 37.5%, respectively.
In the case of `COc1ccc2nc(-c3cc(-c4cc(OC)c(OC)c(OC)c4)n[nH]3)[nH]c2c1`, the growth in [1] is 15.1%; in [2] it was 42.7%; in assay [3], -2.76% (active); in [4], 50.1%; in assay [5], 39.3%; in assay [6], -22.8% (active). In addition, the growth is -92.9% (active) in assay [7], -53.6% (active) in assay [8] and -17.6% (active) in [9].
On to `CN(C)c1ccc(N)c2ccccc12`, for which the growth is -82.9% (active) in [1]; 70.5% in [2]; 101% in assay [3]; 66.7% in [4]; 64.3% in assay [5]; 32.1% in [6]. Besides, the growth in assay [7] was -99.4% (active); in [8] it was -6.64% (active); in assay [9] it was 56.6%.
As to `N#C/C(=C\c1ccc(-c2ccccc2)o1)c1nc(-c2ccco2)cs1`, the growth was 47.6% in assay [1]; 99.8% in assay [2]; 91.9% in assay [3]; 94.1% in assay [4]; 98.3% in assay [5]; 77.8% in [6]. Further, the growth in assay [7] was 73.5%; in assay [8], 77.9%; in assay [9] it was 105%.
Take `N=C(N)N=Nc1ccc(O)cc1`: the growth in assay [1] is 45.9% [100 µM]; in assay [2], 31.9% [100 µM]; in [3] it was 56.3% [100 µM]; in [4], 56.8% [100 µM]; in assay [5] it was 40.5% [100 µM]; in [6], 38.1% [100 µM]. For the same compound, the growth in [7] was 85.9% [100 µM]; in assay [8], 86.6% [100 µM]; in [9], 104% [100 µM].
On to `Oc1cccc2oc(=S)[nH]c12`, for which the growth in [1] is 102%; in assay [2] it was 113%; in assay [3] it was 86.4%; in assay [4], 106%; in assay [5], 109%; in assay [6], 111%. Also, the growth in [7] was 105%; in assay [8], 101%; in assay [9], 104%.
Consider `C=C(C)[C@@H]1CC[C@]2(C)[C@H](CC=C3[C@@H]4CC(C)(C)CC[C@]4(C=O)CC[C@]32C)[C@@]1(C)CCCN`, for which the growth is 42.1% in [1]; 7.12% (active) in assay [2]; 87.8% in assay [3]; 89.1% in assay [4]; 69.6% in [5]; 47.5% in [6]. Also, the growth is 83% in [7], 87.8% in assay [8] and 89.4% in assay [9].
As to `CCSc1sc(-c2ccc(C)cc2)nc1[P+](c1ccccc1)(c1ccccc1)c1ccccc1`, the growth is 1.86% (active) in assay [1]; 2.52% (active) in assay [2]; -8.6% (active) in assay [3]; 8.14% (active) in [4]; 9.48% (active) in assay [5]; -11.5% (active) in assay [6]. Further, the growth in [7] is -98.7% (active); in assay [8] it was -42.5% (active); in assay [9], 15.2%.
For `CC1(C)NCCC[C@]2(C)[C@H]3CC[C@@H]4[C@H]5[C@H](C(=O)/C=C/c6ccccn6)CC[C@]5(CO)CC[C@@]4(C)[C@]3(C)CC[C@@H]12`, the growth is -4.7% (active) in assay [1]; -13.5% (active) in assay [2]; 105% in assay [3]; 77.6% in assay [4]; -21.6% (active) in assay [5]; 22.2% in assay [6]. For the same compound, the growth in [7] was 56.3%; in assay [8] it was 72.8%; in assay [9], 88.3%.
Take `Cc1ccc(-c2nc3ccc(Cl)cc3c(=O)n2N2C(=O)CSC2c2ccccc2Cl)cc1` (configuration not stated): the growth in assay [1] is 86.9%; in assay [2] it was 83.7%; in assay [3], 36.1%; in assay [4] it was 75.2%; in assay [5] it was 22.3%; in [6] it was 70.6%. Also, the growth is 94% in assay [7], 77.3% in assay [8] and 98.6% in assay [9].
As to `C(=C\c1c[nH]c2ccccc12)/c1ccc2ccccc2n1`, the growth in [1] was 53.9%; in [2] it was 33.4%; in assay [3] it was 81.1%; in [4], 84.4%; in [5], 59.7%; in [6], 59.3%. The growth in [7] is 96%; in assay [8], 86.8%; in assay [9] it was 107%.
Take `c1ccc2c(-c3nc(-c4c[nH]c5ncccc45)cs3)c[nH]c2c1`: the growth in assay [1] was 84.9%; in assay [2], 79.2%; in assay [3], 88.4%; in assay [4] it was 97.8%; in assay [5], 104%; in assay [6], 84.2%. The growth in [7] was 106%; in assay [8], 96.9%; in [9], 112%.
For the compound `c1cc(N2CCCC2)c2nc(-c3[nH]ncc3Nc3ncnc4[nH]ccc34)[nH]c2c1`, the growth in [1] is -26.4% (active); in assay [2] it was 1.13% (active); in assay [3], -59.6% (active); in assay [4], -13.1% (active); in assay [5] it was 3% (active); in assay [6], 3.86% (active). Moreover, the growth in assay [7] is -89.3% (active); in assay [8] it was -78.5% (active); in assay [9], -53.3% (active).
